Results filed as inconclusive are left out. Activity calls are given as the source filed them. Unless noted, calls follow the shape of the dose curve; as a rule, active = well fitted curve in the direction sought with a large enough effect in the repeat runs; inconclusive = weak or mixed curves; inactive = no such curve, though single readings can be large; an effect the other way counts as inactive or inconclusive.
Assays:
[1] = biological target: Progesterone receptor (Homo sapiens) (UniProt P06401); assay: qHTS assay to identify small molecule agonists of the progesterone receptor (PR) signaling pathway (AID 1346784; calls by dose curve; also: nearly all actives have a fitted effect of over 30% in size)
Sequence of Progesterone receptor (Homo sapiens) (P06401 whole entry, looked up): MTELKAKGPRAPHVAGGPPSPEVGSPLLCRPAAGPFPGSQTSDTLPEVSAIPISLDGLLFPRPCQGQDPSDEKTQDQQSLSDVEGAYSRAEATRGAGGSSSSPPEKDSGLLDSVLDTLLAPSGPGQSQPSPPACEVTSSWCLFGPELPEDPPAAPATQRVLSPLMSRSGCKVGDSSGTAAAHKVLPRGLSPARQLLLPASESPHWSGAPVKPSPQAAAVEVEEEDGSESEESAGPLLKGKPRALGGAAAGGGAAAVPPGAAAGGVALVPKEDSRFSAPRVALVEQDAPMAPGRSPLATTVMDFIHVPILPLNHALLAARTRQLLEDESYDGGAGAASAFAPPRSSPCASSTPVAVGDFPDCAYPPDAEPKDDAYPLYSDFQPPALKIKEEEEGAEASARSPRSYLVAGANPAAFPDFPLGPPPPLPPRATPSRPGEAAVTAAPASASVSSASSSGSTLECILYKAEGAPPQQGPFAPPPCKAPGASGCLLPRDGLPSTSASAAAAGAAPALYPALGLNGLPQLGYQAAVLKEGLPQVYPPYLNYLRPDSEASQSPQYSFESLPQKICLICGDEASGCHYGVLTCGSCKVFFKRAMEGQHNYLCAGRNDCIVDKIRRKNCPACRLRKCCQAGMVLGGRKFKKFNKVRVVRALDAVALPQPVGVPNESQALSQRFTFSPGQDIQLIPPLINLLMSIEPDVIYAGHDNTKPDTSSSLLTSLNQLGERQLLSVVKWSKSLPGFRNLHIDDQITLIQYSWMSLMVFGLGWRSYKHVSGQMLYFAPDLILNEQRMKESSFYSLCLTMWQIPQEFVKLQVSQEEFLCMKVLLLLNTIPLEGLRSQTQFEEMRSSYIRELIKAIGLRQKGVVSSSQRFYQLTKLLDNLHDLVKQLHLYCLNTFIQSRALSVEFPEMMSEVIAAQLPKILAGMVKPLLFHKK
Summary of the method: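 PR-UAS-bla HEK 293T cells carrying a UAS-driven beta-lactamase reporter were seeded in medium with 2% charcoal-stripped FBS, preincubated 6 hr at 37C, then exposed to compounds in DMSO for 16 hr; agonism was read by LiveBLAzer B/G FRET fluorescence.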

[2] = biological target: Progesterone receptor (Homo sapiens) (UniProt P06401); assay: qHTS assay to identify small molecule antagonists of the progesterone receptor (PR) signaling pathway (AID 1346795; active = well fitted inhibition curve with a large enough effect in the signal ratio in the repeat runs, not every such curve was filed as active; the % refers to the signal ratio; also: potency is read from the fitted curve at half-maximal effect)
Summary of the method: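 PR-UAS-bla HEK293T cells carrying a UAS-driven beta-lactamase reporter were plated in medium with 2% charcoal-stripped FBS and rested 6 hr at 37C. Compounds were added with 1 nM R5020 (final) for 16 hr, then FRET substrate loaded 2 hr at room temperature.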

[3] = qHTS assay to identify small molecule antagonists of the progesterone receptor (PR) signaling pathway - cell viability counter screen (AID 1346798); also: nearly all actives have a fitted effect of over 50% in size; also: potency is read from the fitted curve at half-maximal effect
Summary of the method: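 PR-UAS-bla HEK293T cells in medium with 2% charcoal-stripped FBS were treated with compounds plus R5020 for 16 hr at 37C. Cell viability was then read by CellTiter-Glo luminescence after 30 min at room temperature in the same wells.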

[4] = qHTS assay to identify small molecule agonists of the progesterone receptor (PR) signaling pathway - cell viability counter screen (AID 1346799; calls by dose curve; also: nearly all actives have a fitted effect of over 45% in size; also: potency is read from the fitted curve at half-maximal effect)
Summary of the method: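 PR-UAS-bla HEK293T cells, 3,000 per well in medium with 2% charcoal-stripped FBS, were preincubated 6 hr at 37C, then exposed to compounds for 16 hr; viability was read as CellTiter-Glo luminescence after 30 min at room temperature.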

[5] = qHTS assay to identify small molecule agonists of the TGF-beta/Smad signaling pathway - cell viability counter screen (AID 1346829); also: top concentration of the series differs between compounds; nearly all actives have a fitted effect of over 45% in size
Summary of the method: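 Here the cytotoxicity of library compounds is measured in SBE-bla HEK 293T cells treated for 5 hr, using CellTiter-Glo added to wells already read for the beta-lactamase reporter.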

[6] = qHTS assay to identify small molecule agonists of the TGF-beta/Smad signaling pathway (AID 1346859; active = well fitted activation curve with a large enough effect in the signal ratio in the repeat runs, not every such curve was filed as active; the % refers to the signal ratio; also: series mostly up to about 77 µM)
Summary of the method: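 HEK 293T cells stably carrying a beta-lactamase reporter driven by the Smad binding element were seeded overnight, exposed to DMSO-dissolved compounds for 5 hr at 37 C, 5% CO2, then loaded with FRET substrate for 2 hr at room temperature.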

[7] = Human pregnane X receptor (PXR) small molecule agonists, qHTS cell viability counter screen (AID 1346977); also: nearly all actives have a fitted effect of over 50% in size; also: potency is read from the fitted curve at half-maximal effect
Summary of the method: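 PXR-Luc HepG2 cells in medium with 5% charcoal-stripped FBS were pre-incubated 5hr, then exposed to compounds for 24hr at 37C. Viability was read in the same wells by CellTiter-Fluor fluorescence, reagent added after 23hr with a 1hr incubation.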

[8] = Caspase-3/7 induction in HepG2 cells by small molecules, qHTS assay (AID 1346978); also: nearly all actives have a fitted effect of over 15% in size
Summary of the method: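 Wild-type HepG2 cells (2,000/well) were settled 5 h at 37 C, 5% CO2, then exposed to compounds in DMSO for 17 h. Caspase-3/7 activity was read by luminescence 30 min after adding Caspase-Glo 3/7 reagent at room temperature.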

[9] = Caspase-3/7 induction in CHO-K1 cells by small molecules, qHTS assay (AID 1346980); also: nearly all actives have a fitted effect of over 15% in size
Summary of the method: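 Wild-type cells were seeded at 1,500 per well and settled 5 hr at 37 C, 5% CO2, then exposed to DMSO-dissolved compounds for 17 hr. Caspase-Glo 3/7 reagent was added, and luminescence was read after 30min at room temperature.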

[10] = Caspase-3/7 induction in HepG2 cells by small molecules, qHTS cell viability counter screen (AID 1346981); also: series mostly up to about 92 µM; nearly all actives have a fitted effect of over 30% in size
Summary of the method: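 Steps: seed 2,000 HepG2 cells per well; incubate 5 hr at 37 C; pin-add compounds in DMSO; incubate 16 hr; add CellTiter-Fluor; after 1 hr at 37 C and 5% CO2, read fluorescence.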

[11] = biological target: Nuclear receptor subfamily 1 group I member 2 (Homo sapiens) (UniProt O75469); assay: Human pregnane X receptor (PXR) small molecule agonists, qHTS assay (AID 1346982); also: nearly all actives have a fitted effect of over 35% in size; also: potency is read from the fitted curve at half-maximal effect
Sequence of Nuclear receptor subfamily 1 group I member 2 (Homo sapiens) (O75469 whole entry, looked up): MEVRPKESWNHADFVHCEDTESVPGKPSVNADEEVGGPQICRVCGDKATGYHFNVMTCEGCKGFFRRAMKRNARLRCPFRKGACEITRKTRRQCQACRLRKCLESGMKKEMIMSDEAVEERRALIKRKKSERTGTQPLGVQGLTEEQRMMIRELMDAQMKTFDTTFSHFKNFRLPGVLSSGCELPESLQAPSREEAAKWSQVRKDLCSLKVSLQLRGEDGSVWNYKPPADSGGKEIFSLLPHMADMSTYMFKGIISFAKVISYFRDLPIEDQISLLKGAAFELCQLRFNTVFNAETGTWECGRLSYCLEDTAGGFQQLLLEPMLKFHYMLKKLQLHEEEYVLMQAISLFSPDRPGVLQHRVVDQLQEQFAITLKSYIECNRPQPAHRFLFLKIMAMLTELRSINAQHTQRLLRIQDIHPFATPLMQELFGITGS
Summary of the method: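 Agonist mode qHTS: PXR-Luc HepG2 cells plated 5 hr before DMSO-dissolved compounds were pinned in, cultured 24 hr at 37 C, 5% CO2; ONE-Glo luminescence readout.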

[12] = biological target: Cytochrome P450 2D6 (Homo sapiens) (UniProt P10635); assay: Cytochrome P450 Family 2 Subfamily D Member 6 (CYP2D6) small molecule antagonists: luciferase reporter qHTS assay (AID 1671196); also: nearly all actives have a fitted effect of over 50% in size; also: potency is read from the fitted curve at half-maximal effect
Sequence of Cytochrome P450 2D6 (Homo sapiens) (P10635 whole entry, looked up): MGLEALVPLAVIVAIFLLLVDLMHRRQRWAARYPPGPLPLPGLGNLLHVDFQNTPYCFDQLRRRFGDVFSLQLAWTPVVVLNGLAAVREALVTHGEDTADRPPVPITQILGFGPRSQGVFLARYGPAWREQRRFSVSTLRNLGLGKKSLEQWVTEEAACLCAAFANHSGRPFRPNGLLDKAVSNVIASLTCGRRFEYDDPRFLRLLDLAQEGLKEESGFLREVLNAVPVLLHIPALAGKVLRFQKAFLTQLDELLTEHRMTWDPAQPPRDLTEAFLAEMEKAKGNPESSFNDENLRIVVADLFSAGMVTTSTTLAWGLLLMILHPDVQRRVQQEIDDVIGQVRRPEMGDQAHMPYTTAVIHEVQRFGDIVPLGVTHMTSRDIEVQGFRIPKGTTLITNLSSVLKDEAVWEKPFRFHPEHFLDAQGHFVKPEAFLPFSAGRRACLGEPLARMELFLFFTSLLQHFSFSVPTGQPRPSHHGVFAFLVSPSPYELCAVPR
Summary of the method: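 P450-Glo format: CYP2D6 converts a proluciferin substrate to luciferin in an NADPH-driven reaction lasting 1 h at room temperature. Light output, proportional to CYP2D6 activity, reflects interference by test chemicals.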

[13] = qHTS assay to identify small molecule antagonists of the TGF-beta/Smad signaling pathway - cell viability counter screen (AID 1346824); also: nearly all actives have a fitted effect of over 50% in size
Summary of the method: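 SBE-bla HEK 293T cells were plated overnight at 37 C, then given compounds in DMSO plus TGF-beta1 (added as 0.25 ng/mL solution) for 5 hr. After the bla read, CellTiter-Glo was added to the same wells and luminescence read after 30 min at room temperature.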

[14] = biological target: Cytochrome P450 2C19 (Homo sapiens) (UniProt P33261); assay: Cytochrome P450 Family 2 Subfamily C Member 19 (CYP2C19) small molecule antagonists: luciferase reporter qHTS assay (AID 1671197); also: nearly all actives have a fitted effect of over 65% in size; also: potency is read from the fitted curve at half-maximal effect
Sequence of Cytochrome P450 2C19 (Homo sapiens) (P33261 whole entry, looked up): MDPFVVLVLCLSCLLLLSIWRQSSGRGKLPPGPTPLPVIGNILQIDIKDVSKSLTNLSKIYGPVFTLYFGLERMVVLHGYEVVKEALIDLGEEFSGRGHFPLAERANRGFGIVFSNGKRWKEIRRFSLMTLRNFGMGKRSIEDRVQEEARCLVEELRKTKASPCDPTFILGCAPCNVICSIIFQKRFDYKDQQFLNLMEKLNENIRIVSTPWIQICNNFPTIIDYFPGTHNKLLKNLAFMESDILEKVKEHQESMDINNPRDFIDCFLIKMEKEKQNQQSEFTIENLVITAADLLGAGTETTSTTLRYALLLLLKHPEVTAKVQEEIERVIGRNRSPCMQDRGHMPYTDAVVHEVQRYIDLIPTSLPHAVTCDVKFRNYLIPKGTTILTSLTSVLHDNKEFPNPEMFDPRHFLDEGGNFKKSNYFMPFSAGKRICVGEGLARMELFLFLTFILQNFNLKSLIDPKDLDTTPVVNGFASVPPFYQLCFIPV
Summary of the method: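 Light output is proportional to CYP2C19 activity: proluciferin substrate is converted to luciferin, then detected by a luciferin detection reagent that also stops the 1 h, 37C NADPH-driven reaction. Ketoconazole serves as positive control.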

[15] = Caspase-3/7 induction in CHO-K1 cells by small molecules, qHTS cell viability counter screen (AID 1346979); also: nearly all actives have a fitted effect of over 35% in size; also: potency is read from the fitted curve at half-maximal effect
Summary of the method: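 Wild-type CHO-K1 cells were seeded at 1,500 per well, rested 5hr at 37 C, then exposed to compounds in DMSO. After 16hr, CellTiter-Fluor reagent was added and fluorescence read 1hr later as the viability measure.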

[16] = biological target: Thyrotropin-releasing hormone receptor (Homo sapiens) (UniProt P34981); assay: qHTS assay to identify small molecule antagonists of the thyrotropin-releasing hormone receptor (TRHR) signaling pathway (AID 1346877; active = well fitted inhibition curve with a large enough effect in the repeat runs, not every such curve was filed as active; also: series mostly up to about 51 µM)
Sequence of Thyrotropin-releasing hormone receptor (Homo sapiens) (P34981 whole entry, looked up): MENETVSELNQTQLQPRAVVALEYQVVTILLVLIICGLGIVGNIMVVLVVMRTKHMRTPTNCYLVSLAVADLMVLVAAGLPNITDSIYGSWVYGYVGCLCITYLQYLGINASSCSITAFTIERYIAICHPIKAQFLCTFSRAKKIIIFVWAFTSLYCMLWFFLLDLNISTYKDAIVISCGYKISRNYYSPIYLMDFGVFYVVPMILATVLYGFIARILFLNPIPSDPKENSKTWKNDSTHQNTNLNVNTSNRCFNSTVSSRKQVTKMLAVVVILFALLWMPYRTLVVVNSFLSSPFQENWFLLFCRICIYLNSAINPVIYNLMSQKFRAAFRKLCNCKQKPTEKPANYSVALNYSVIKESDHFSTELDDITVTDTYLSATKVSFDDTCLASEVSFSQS
Summary of the method: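 Cells (TRHR-HEK293) are plated and kept 18 h at 37 °C/5% CO2. A calcium-sensitive dye is added for 2 h, compound follows for 5 min at room temperature, and TRH is then given at 1 nM final.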

[17] = biological target: Nuclear receptor subfamily 1 group I member 2 (Rattus norvegicus) (UniProt Q9R1A7); assay: Rat pregnane X receptor (rPXR) activation by small molecules, qHTS assay (AID 1346983); details: rPXR luciferase reporter cells, One-Glo luminescence, 24 h; max activation: hits give high values; also: nearly all actives have a fitted effect of over 20% in size
Sequence of Nuclear receptor subfamily 1 group I member 2 (Rattus norvegicus) (Q9R1A7 whole entry, looked up): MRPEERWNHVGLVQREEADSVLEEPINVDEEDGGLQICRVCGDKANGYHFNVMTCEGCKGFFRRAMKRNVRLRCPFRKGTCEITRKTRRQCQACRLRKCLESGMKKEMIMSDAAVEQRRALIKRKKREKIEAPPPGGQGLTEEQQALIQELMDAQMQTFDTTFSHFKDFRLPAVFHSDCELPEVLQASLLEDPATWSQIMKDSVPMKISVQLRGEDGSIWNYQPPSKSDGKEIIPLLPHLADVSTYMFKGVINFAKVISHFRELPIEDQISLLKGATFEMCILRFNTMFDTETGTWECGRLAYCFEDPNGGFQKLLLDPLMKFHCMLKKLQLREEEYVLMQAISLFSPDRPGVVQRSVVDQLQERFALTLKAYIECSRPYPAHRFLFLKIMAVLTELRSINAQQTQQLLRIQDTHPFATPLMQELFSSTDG
Summary of the method: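 Cell-based rPXR luciferase reporter assay, 2,000 cells per well, rested 5hr at 37 C before compound addition in DMSO, then 24 hr at 37 C. One-Glo reagent was added and luminescence read after 30 min at room temperature.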

[18] = biological target: Thyrotropin-releasing hormone receptor (Homo sapiens) (UniProt P34981); assay: qHTS assay to identify small molecule agonists of the thyrotropin-releasing hormone receptor (TRHR) signaling pathway (AID 1346891; calls by dose curve; also: series mostly up to about 58 µM)
Summary of the method: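 TRHR-expressing HEK293 cells were plated 18 h at 37 °C/5% CO2, loaded with calcium dye 2 h at 37 °C, then given compound in DMSO; fluorescence was read kinetically for 3 min at 1 s intervals.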

[19] = biological target: Nuclear receptor subfamily 1 group I member 2 (Homo sapiens) (UniProt O75469); assay: CYP3A4 induction through human pregnane X receptor (PXR) by small molecules, qHTS assay (AID 1346984); also: nearly all actives have a fitted effect of over 40% in size
Summary of the method: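 Steps: seed DPX-2 cells, 5 hr at 37C; pin-transfer compounds; 24 hr at 37C; add Luciferin-IPA (3uM final), 3 hr at 37C; add One-Glo, 30 min RT; read luminescence.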

[20] = biological target: Nuclear receptor subfamily 1 group I member 2 (Homo sapiens) (UniProt O75469); assay: Human pregnane X receptor (PXR) activation by small molecules, qHTS assay (AID 1346985); also: nearly all actives have a fitted effect of over 40% in size
Summary of the method: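 DPX-2 cells (HepG2 co-transfected with a PXR response element and a CYP3A4-promoter luciferase construct) were seeded at 2,000 per well, rested 5 hr at 37C, then exposed to DMSO-dissolved compounds for 24 hr. Activation was read as luciferase luminescence.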
% is scaled to controls: 0 for no effect and ±100 for the full control effect.

O=C(O)c1ccc(Cl)c(Cl)c1
inactive: Potency [1] | Potency [2] | Potency [3] | Potency [4] | Potency [5] | Potency [6] | Potency [7] | Potency [8] | Potency [9] | Potency [10] | Potency [11] | Potency [12]

COC(=O)C1=C(C)NC(C)=C(C(=O)OCCc2ccc(N3CCN(C(c4ccccc4)c4ccccc4)CC3)cc2)C1c1cccc([N+](=O)[O-])c1 (stereo unspecified)
active: Potency [14] 7.76 µM
inactive: Potency [1] | Potency [2] | Potency [3] | Potency [4] | Potency [13] | Potency [5] | Potency [6] | Potency [7] | Potency [8] | Potency [9] | Potency [10] | Potency [11] | Potency [12]

O=C(O)c1c(Cl)cccc1Cl
inactive: Potency [1] | Potency [2] | Potency [3] | Potency [4] | Potency [5] | Potency [6] | Potency [7] | Potency [8] | Potency [15] | Potency [9] | Potency [10] | Potency [11] | Potency [12]
active: Potency [14] 34.9 µM

CC(C)=CCOc1ccc(/C=C/C(=O)c2ccc(OCC=C(C)C)cc2OCC(=O)O)cc1
active: Potency [2] 26.6 µM
inactive: Potency [1] | Potency [3] | Potency [4] | Potency [13] | Potency [5] | Potency [16] | Potency [7] | Potency [8] | Potency [9] | Potency [10] | Potency [11] | max activation [17] -3.35%

CCCCCCCCCCCCCCCC[N+](C)(C)CCN(Cc1ccc(OC)cc1)c1ncccn1
inactive: Potency [1] | Potency [2] | Potency [6] | Potency [16] | Potency [18] | Potency [11] | max activation [17] -2.3% | Potency [19] | Potency [20]
active: Potency [3] 29.8 µM | Potency [4] 21.1 µM | Potency [7] 29.8 µM | Potency [15] 26.6 µM | Potency [12] 15.5 µM

CCC(C)(C)C1CCCCC1OC(C)=O (stereo unspecified)
inactive: Potency [1] | Potency [2] | Potency [3] | Potency [4] | Potency [13] | Potency [5] | Potency [6] | Potency [16] | Potency [18] | Potency [7] | Potency [8] | Potency [9] | Potency [10] | Potency [12] | Potency [14]

COC(=O)c1cc(Cl)ccc1OC
inactive: Potency [1] | Potency [2] | Potency [3] | Potency [4] | Potency [5] | Potency [6] | Potency [16] | Potency [18] | Potency [7] | Potency [8] | Potency [15] | Potency [9] | Potency [10] | Potency [11] | Potency [14]

c1ccc(CSCc2ccccc2)cc1
inactive: Potency [1] | Potency [2] | Potency [3] | Potency [13] | Potency [5] | Potency [6] | Potency [16] | Potency [18] | Potency [7] | Potency [8] | Potency [9] | Potency [10]
active: Potency [11] 27.2 µM | Potency [14] 2.82 µM

From PubChem BioAssay (Tox21)
